# PubChem BioAssay AID1851 (National Center for Advancing Translational Sciences (NCATS), 2009)
# Where “and” joins values, the source holds several entries; their conditions need not be identical. Equal entries are not always repeated. Screen size: about 16,000 compounds; about 5,100 (32%) were called active. About 25% were inconclusive and are not listed. The call rests on the fitted dose curve; in most records, active means well fitted curve in the direction sought with a large enough effect; inconclusive means small, poorly fitted or top-dose-only effect, or effect the other way; inactive means no such curve, though single readings can be large or run the other way. This is one part of the list.
# Biological target: Cytochrome P450 3A4 (Homo sapiens) (UniProt P08684)
# Sequence (P08684 whole entry, looked up): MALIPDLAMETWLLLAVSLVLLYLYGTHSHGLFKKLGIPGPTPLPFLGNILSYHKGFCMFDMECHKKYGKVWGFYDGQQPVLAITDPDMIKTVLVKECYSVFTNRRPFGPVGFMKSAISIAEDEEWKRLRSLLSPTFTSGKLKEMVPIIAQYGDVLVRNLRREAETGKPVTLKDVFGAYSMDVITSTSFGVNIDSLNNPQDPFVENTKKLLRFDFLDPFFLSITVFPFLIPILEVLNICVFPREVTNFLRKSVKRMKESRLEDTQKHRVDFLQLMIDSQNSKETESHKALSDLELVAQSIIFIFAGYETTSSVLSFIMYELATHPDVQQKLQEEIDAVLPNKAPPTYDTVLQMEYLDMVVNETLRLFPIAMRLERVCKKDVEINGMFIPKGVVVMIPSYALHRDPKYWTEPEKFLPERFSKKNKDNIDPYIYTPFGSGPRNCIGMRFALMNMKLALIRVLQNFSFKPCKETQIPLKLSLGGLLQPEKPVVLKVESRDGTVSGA
# Assay: Cytochrome panel assay with activity outcomes
# Conditions: recombinant CYP, pro-luciferin dealkylation, luminescence, p450-cyp3a4; series mostly up to 57.1 µM; activity, negative = inhibition: at the top concentration
# On the % scale 0 is the no-effect control and ±100 the full control effect.
Compound,AC50,"activity, negative = inhibition"
CSc1nnc(-c2sc(-c3ccccc3)nc2C)n1C,–,10.5% (inactive)
CC(=O)N1CCC(=O)N(C(C)C)c2ccccc21,–,7.06% (inactive)
CC(C)(C(=O)c1cccnc1)c1cccnc1,1.26 µM (active),–
CCOc1ccc(NC(=O)N(C2CCCCC2)C(C)c2ccncc2)cc1 (configuration not stated),15.8 µM (active),–
Cc1cc([N+](=O)[O-])ccc1-c1ccc(C2Nc3ccccc3C(=O)N2O)o1 (configuration not stated),7.08 µM (active),–
Cc1cccc(-c2n[nH]c([N+](=O)[O-])n2)c1,–,-5.58% [at 2.29 µM] (inactive)
Cc1ccccc1S(=O)(=O)O[C@@H]1NS(=O)(=O)c2ccccc21,–,-3.69% [at 11.4 µM] (inactive)
COc1ccc(C(=O)n2c(SC)nc3cc4c(cc32)OCCO4)cc1,–,-12% [at 2.29 µM] (inactive)
COCCN1C(=O)c2ccccc2C(C(=O)Nc2ccc3c(c2)OCCO3)C1c1ccc(F)cc1 (configuration not stated),–,-22.8% [at 2.29 µM] (inactive)
CCc1nn(C)c(-c2n[nH]c(=S)n2N)c1Cl,–,-11.5% (inactive)
[N-]=[N+]=NC[C@@H]1O[C@@H](n2cnc3c(N)ncnc32)[C@@H]2O[C@@H]21,–,-11.8% [at 11.4 µM] (inactive)
COc1cccc(N2CCN(C(=O)Nc3ccc4c(c3)NC(=O)CO4)CC2)c1,–,-22.6% (inactive)
Cc1cc(C)c(S(=O)(=O)Nc2cccc(C(F)(F)F)c2)c(C)c1,12.6 µM (active),–
COc1ccc(N2CC(C(=O)OCC(=O)c3cccc(OC)c3)CC2=O)cc1 (configuration not stated),14.1 µM (active),–
Cc1ccc(OCC(=O)Nn2cnc3ccccc32)cc1,7.94 µM (active),–
Cc1ccccc1OCC(=O)OC1CCN(C)CC1,–,17.6% (inactive)
COc1ccc2[nH]cc(CCNc3ccnc(-c4ccc(C(=O)N(C)C)cc4)n3)c2c1,3.16 µM (active),–
CC(C)[C@H]1C(=O)C(C(N)=O)=C(O)[C@]2(O)C(=O)C3=C(O)c4c(O)ccc(N(C)C)c4C[C@H]3C[C@@H]12,–,3.01% (inactive)
CC1=CC(=C2C(=O)c3ccccc3C2=O)C=C(C)N1Cc1ccco1,14.1 µM (active),–

Compound,AC50,"activity, negative = inhibition"
COc1ccc(-n2cnc3sc(-c4ccccc4)cc3c2=O)cc1,–,13% [at 2.29 µM] (inactive)
c1cncc(-c2cncnc2-n2ccnc2)c1,7.94 µM (active),–
Cc1ccc(Cn2nnc3c(=O)[nH]c(C4CCN(C(=O)Cc5cccs5)CC4)nc32)cc1,4.47 µM (active),–
CC(=O)N1CCC2(CC1)CN(c1ccccn1)C2,–,-8.58% (inactive)
O=C(Nc1cccc(F)c1)N1CCCC2(CCN(S(=O)(=O)c3ccccc3)CC2)C1,12.6 µM (active),–
COCn1c2ccccc2c2nnc(C(C)=O)nc21,–,7.63% [at 11.4 µM] (inactive) and -20.9% [at 11.4 µM] (inactive)
Fc1ccc(N2CCN(c3ccc4c(C(F)(F)F)cc(C(F)(F)F)nc4n3)CC2)cc1,10 µM (active),–
N[C@H](CCCC(=O)O)C(=O)O,–,-2.17% (inactive)
CC1CN(C(=O)COc2ncnc3ccccc23)CC(C)O1 (configuration not stated),–,-15.3% (inactive)
C[C@@H](C1=C(CCN(C)C)Cc2ccccc21)c1ccccn1,–,-14.4% (inactive)
CN(C)C(=O)c1ccc(-n2nc(C(F)(F)F)c3c2CCCC3)cc1,–,5.72% [at 2.29 µM] (inactive)
N=C(N)CCNC(=O)[C@@H]1CCC(N)=N1,–,-7.02% [at 11.4 µM] (inactive)
O=C(O)CSCCc1ccccc1,–,0.346% [at 11.4 µM] (inactive)
COc1ccc(NC(=O)c2cc(C(C)C)on2)cc1OC,–,-5.54% (inactive)
O=C(Nc1ccc(-c2cc3ccccc3oc2=O)c(Cl)c1)c1cccnc1,–,-10% (inactive)
COc1ccc(CCN2CC34C=CC(O3)C(C(=O)NCc3ccccc3)C4C2=O)cc1OC (configuration not stated),2.82 µM (active),–
NC1=NC(=O)/C(=C/c2cccs2)S1,–,10.4% (inactive)
Cc1ccc(S(=O)(=O)CC(O)CN2CCCC2=O)cc1 (configuration not stated),–,-2.08% (inactive)
O=C(NCC1CCCO1)C1c2ccccc2C(=O)N1Cc1ccc2c(c1)OCO2 (configuration not stated),1.41 µM (active),–

Compound,AC50,"activity, negative = inhibition"
COCCn1c(=S)[nH]c2cc(C(=O)NC(C)C)ccc2c1=O,–,13.9% (inactive)
COCCn1c(=O)c(-c2ccc(OC)cc2)nc2cnc(N3CCOCC3)nc21,–,-11.4% (inactive)
Cn1c(Oc2ccccc2)c(C=O)c2ccccc21,–,9.35% (inactive)
CCSc1nnc(-c2ccc(Cl)cc2)c2ccccc12,–,15.9% [at 2.29 µM] (inactive)
N#Cc1cccc(-c2nc(Nc3ccccc3)c3ccccc3n2)c1,–,-48.6% (inactive)
Cc1ccc(C2Nc3ccccc3C(=O)N2Cc2ccco2)cc1 (configuration not stated),14.1 µM (active),–
N=C(N)SCCSC(=N)N,–,-5.54% [at 11.4 µM] (inactive)
CC(C)(Oc1ccc(-c2cccc3ccccc23)cc1)C(=O)O,–,-6.61% [at 11.4 µM] (inactive)
N#CCCn1c(=O)c(-c2ccc(F)cc2)nc2cnc(N3CCOCC3)nc21,–,-13% (inactive)
CC1CCN(C(=O)CSc2nc3cccnc3n2C)CC1,–,-6.97% (inactive)
COc1ccc(CNc2ncnc3ccc(-c4cccc(C#N)c4)cc23)c(OC)c1,1.58 µM (active),–
CN(Cc1ccco1)c1ncncc1-c1cccc(NS(C)(=O)=O)c1,0.794 µM (active),–
CCOC(=O)N1CCN(c2c(-c3ccccc3)c3cc(Cl)ccc3[nH]c2=O)CC1,–,10.2% (inactive)
C=CCN(CC=C)C(=O)C(=O)c1cc(C)n(-c2ccc([N+](=O)[O-])cc2)c1C,2.82 µM (active),–
O=C(O)c1ccc(Sc2nnnn2-c2ccccc2)c([N+](=O)[O-])c1,–,-2.88% [at 11.4 µM] (inactive)
S=c1nc(-c2ccccc2)oc2c1CCCC2,–,-8.21% (inactive)
O=C(/C=C\c1ccc(O)c(O)c1)O[C@@H](Cc1ccc(O)c(O)c1)C(=O)O,–,-7.45% (inactive)
CNc1nc(-c2ccc(N(C)C)cc2)nc2ccccc12,15.8 µM (active),–
CS(=O)(=O)N1CCN(c2ccc(C(=O)NC3C4CC5CC(C4)CC3C5)cc2[N+](=O)[O-])CC1 (configuration not stated),–,-25.7% (inactive)
